Source: PubChem (several laboratories)
Bim-Mcl-1: inhibitors of Bim peptide binding to Mcl-1, primary screen, biochemical, bead-based flow cytometry, multiplex. Induced myeloid leukemia cell differentiation protein Mcl-1 (Homo sapiens), Q07820. Bim peptide-Mcl-1 binding. inhibition, % at 10 µM. 190,000 tested, 0.1% active. AID 1009, 2008; in the data active = inhibition above about 40%;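 note: 0% = no compound tracer wells and 100% = peptide blocker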
Target sequence (Q07820 whole entry, looked up): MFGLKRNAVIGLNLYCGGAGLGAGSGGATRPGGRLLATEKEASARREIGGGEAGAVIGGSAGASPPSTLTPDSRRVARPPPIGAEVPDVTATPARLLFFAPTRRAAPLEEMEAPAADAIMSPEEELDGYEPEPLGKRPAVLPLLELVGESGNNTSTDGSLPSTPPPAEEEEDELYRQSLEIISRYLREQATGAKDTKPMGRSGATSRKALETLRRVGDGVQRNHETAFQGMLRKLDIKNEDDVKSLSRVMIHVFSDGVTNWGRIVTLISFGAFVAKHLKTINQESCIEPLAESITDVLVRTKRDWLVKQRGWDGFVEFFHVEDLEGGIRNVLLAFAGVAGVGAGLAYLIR
TLR4-MyD88 BLA: inhibitors of TLR4-MyD88 association in cells, primary screen, cell-based, HeLa CL3-4, BLA complementation, FRET ratio; HeLa CL3-4 TLR4/MyD88 BLA complementation; inhibition, % at 8.4 µM; 200,000 tested, 0.18% active; AID 861, 2007; in the data active = inhibition above about 25%;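 note: 0% = vehicle and 100% = reference inhibitor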
Mcl1-Bid inh: Mcl-1/Bid binding inhibitors, primary screen, biochemical, TR-FRET, 1536-well; TR-FRET Mcl-1/Bid-Dy647 peptide binding; inhibition, % at 21.7 µM; 220,000 tested, 0.97% active; AID 1021, 2008;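 active = compounds that cut the binding signal by more than half at the single screening dose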;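 note: His-tagged Mcl-1 with europium anti-His antibody binding Bid BH3 peptide; 0% = Mcl-1 plus peptide wells and 100% = peptide-only wells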
NOD2 RIPK2 PPI: NOD2-RIPK2 binding disruptors in cells, primary screen, fluorescence, CHO cells, BLA complementation; CCF4 ratio; Receptor-interacting serine/threonine-protein kinase 2 (Homo sapiens), O43353; inhibition, % at 4.98 µM; 360,000 tested, 0.38% active; in the data active = inhibition above about 21%;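 note: 0% = vehicle only and 100% = reference blocker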
TLR9-MyD88 inh: inhibitors of TLR9-MyD88 association in cells, primary screen, cell-based, CHO, BLA complementation, fluorescence; 340,000 tested, 0.21% active; AID 504734, 2011; Toll-like receptor 9 (Homo sapiens) + Myeloid differentiation primary response protein …; CCF4 FRET ratio; inhibition, % at 4.98 µM;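 active = inhibition above the mean over all tested compounds plus 3 SD, cut at about 21% in these data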;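 note: 0% = DMSO only wells and 100% = clavulanate BLA inhibitor control wells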
Mcl1 Noxa PPI: Mcl-1/Noxa binding inhibitors, primary screen, biochemical, TR-FRET, 1536-well; Induced myeloid leukemia cell differentiation protein Mcl-1 (Homo sapiens), Q07820; TR-FRET Mcl-1/Noxa peptide binding, 2 h; inhibition, % at 21.7 µM; 220,000 tested, 1.5% active;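 active = compounds that cut the protein-peptide binding signal by more than 50% relative to plate controls in a single-dose test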;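 note: His-tagged Mcl-1 with rhodamine Noxa BH3 peptide and terbium anti-His antibody; 0% = Mcl-1 plus Noxa peptide wells and 100% = peptide-only wells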
Active calls of the source: *. Only some compounds are listed: those with a hit (about 1.8% of all), similar ones and a draw of the others.

What do the screens show for `Cc1cc(NC(=O)COc2ccc3ccccc3c2)no1`?
NOD2 RIPK2 PPI: 3; TLR9-MyD88 inh: 6

How did Cc1ccc(-c2cc(C(=O)NCc3ccco3)c3ccccc3n2)o1 do in these assays?
Bim-Mcl-1: 0; TLR4-MyD88 BLA: -4; Mcl1-Bid inh: 1; NOD2 RIPK2 PPI: -13; TLR9-MyD88 inh: 0; Mcl1 Noxa PPI: 66*

What do the screens show for `O=C(Nc1ccc(Cl)c(Cl)c1)Nc1ccc([N+](=O)[O-])cn1`?
Mcl1-Bid inh: 36; NOD2 RIPK2 PPI: -1; TLR9-MyD88 inh: 0; Mcl1 Noxa PPI: 53*

Results for Cc1ccc(Nc2nnc(SC/C(O)=C(\C#N)c3nc4ccccc4[nH]3)s2)c(C)c1 ?
Bim-Mcl-1: -1; TLR4-MyD88 BLA: -6; Mcl1-Bid inh: -15; NOD2 RIPK2 PPI: -9; TLR9-MyD88 inh: -1; Mcl1 Noxa PPI: 70*

How did COC(=O)c1ccc2c(=O)n(CCCCCC(=O)NCc3ccccc3)c(=O)[nH]c2c1 do in these assays?
Bim-Mcl-1: 27; TLR4-MyD88 BLA: 0; Mcl1-Bid inh: 18; NOD2 RIPK2 PPI: -6; TLR9-MyD88 inh: -8; Mcl1 Noxa PPI: 8

How did CCOC(=O)c1c(NC(C)=O)sc2c(O)cccc12 do in these assays?
Bim-Mcl-1: 0; TLR4-MyD88 BLA: -12; Mcl1-Bid inh: -52; NOD2 RIPK2 PPI: -5; TLR9-MyD88 inh: -2; Mcl1 Noxa PPI: 37

How did Cc1cccc(C(=O)Nc2ccnc(-c3ccncc3)n2)c1 do in these assays?
Bim-Mcl-1: 0; TLR4-MyD88 BLA: -6; Mcl1-Bid inh: -10; NOD2 RIPK2 PPI: -8; TLR9-MyD88 inh: -4; Mcl1 Noxa PPI: -6

How did COCCN1C(=O)N(c2cccc(OC)c2)C(=O)C1CC(=O)Nc1cccc(F)c1 (stereo not drawn) do in these assays?
NOD2 RIPK2 PPI: 4; TLR9-MyD88 inh: -6

Results for CNc1cncc(-c2cccc(NS(C)(=O)=O)c2)n1 ?
NOD2 RIPK2 PPI: -16

Results for CC(=O)Nc1sc(N/N=C/c2ccc(C)cc2)nc1-c1ccc(C)cc1 ?
Mcl1-Bid inh: -38; NOD2 RIPK2 PPI: -3; TLR9-MyD88 inh: -5; Mcl1 Noxa PPI: 24

Results for Cc1nc2sc(C(c3cccs3)N3CCOCC3)c(O)n2n1 (stereo not drawn) ?
Bim-Mcl-1: -1; TLR4-MyD88 BLA: -3; Mcl1-Bid inh: 76*; NOD2 RIPK2 PPI: -8; TLR9-MyD88 inh: -2; Mcl1 Noxa PPI: 30

How did Cc1ccc(C(=O)NN2CC(O)=C(c3nc(-c4cccc([N+](=O)[O-])c4)cs3)C2=N)cc1 do in these assays?
Bim-Mcl-1: 4; TLR4-MyD88 BLA: -11; Mcl1-Bid inh: 5; NOD2 RIPK2 PPI: 5; TLR9-MyD88 inh: -3; Mcl1 Noxa PPI: 56*

How did CCOC(=O)C1CCN(CC(=O)N2CCc3ccccc32)CC1 do in these assays?
NOD2 RIPK2 PPI: 3; TLR9-MyD88 inh: -8

How did COCCn1c(=S)[nH]c2cc(C(=O)NCC3CCCO3)ccc2c1=O (stereo not drawn) do in these assays?
Bim-Mcl-1: 0; TLR4-MyD88 BLA: -2; Mcl1-Bid inh: -35; NOD2 RIPK2 PPI: 1; TLR9-MyD88 inh: 2; Mcl1 Noxa PPI: 5

Results for CC(C)CN(C(=O)COC(=O)CNC(=O)c1ccccc1F)c1c(N)n(Cc2ccccc2)c(=O)[nH]c1=O ?
NOD2 RIPK2 PPI: 4; TLR9-MyD88 inh: -7

How did COC(=O)c1cc2sc(Cl)cc2n1CC(=O)Nc1cccc(SC)c1 do in these assays?
Bim-Mcl-1: 0; TLR4-MyD88 BLA: -6; Mcl1-Bid inh: 96*; NOD2 RIPK2 PPI: -14; TLR9-MyD88 inh: 0; Mcl1 Noxa PPI: -7

What do the screens show for `Oc1[nH]c2ccccc2c1N=Nc1nc2ccccc2s1`?
Bim-Mcl-1: -2; TLR4-MyD88 BLA: 1; Mcl1-Bid inh: 59*; NOD2 RIPK2 PPI: 1; TLR9-MyD88 inh: 5; Mcl1 Noxa PPI: 84*

How did CC(C)=CCC/C(C)=C/CN(CC(C)O)CC(C)O (stereo not drawn) do in these assays?
Bim-Mcl-1: -1; TLR4-MyD88 BLA: 12; Mcl1-Bid inh: -41; NOD2 RIPK2 PPI: -5; TLR9-MyD88 inh: -1; Mcl1 Noxa PPI: 10

What do the screens show for `Nc1c2c(nc3ccccc13)CCCC2`?
Bim-Mcl-1: -2; TLR4-MyD88 BLA: 1; Mcl1-Bid inh: 8; NOD2 RIPK2 PPI: -9; TLR9-MyD88 inh: -1; Mcl1 Noxa PPI: 51*

Results for CCOC(=O)C1CCCN(Cc2ccccc2OCC)C1 (stereo not drawn) ?
Bim-Mcl-1: -3; TLR4-MyD88 BLA: 5; Mcl1-Bid inh: 98*; NOD2 RIPK2 PPI: -2; TLR9-MyD88 inh: -1; Mcl1 Noxa PPI: 16

How did NC(=O)c1nn(CC(=O)Nc2ccc3c(c2)OCO3)cc1[N+](=O)[O-] do in these assays?
Bim-Mcl-1: -2; TLR4-MyD88 BLA: -14; Mcl1-Bid inh: -8; NOD2 RIPK2 PPI: -7; TLR9-MyD88 inh: 8; Mcl1 Noxa PPI: 74*

How did CCCCN(Cc1ccccc1)C(=O)C1CCC(=O)N(CCc2ccccn2)C1 (stereo not drawn) do in these assays?
NOD2 RIPK2 PPI: -7; TLR9-MyD88 inh: -22

How did Cc1cc(C(=O)Nc2ccc(F)cc2C)n(-c2ccccc2)n1 do in these assays?
Mcl1-Bid inh: -32; NOD2 RIPK2 PPI: -8; TLR9-MyD88 inh: 8; Mcl1 Noxa PPI: 12

Results for O=C(NC(=S)Nc1ccc(S(=O)(=O)N2CCCCC2)cc1)c1cccs1 ?
Bim-Mcl-1: 0; TLR4-MyD88 BLA: -9; Mcl1-Bid inh: 96*; NOD2 RIPK2 PPI: -11; TLR9-MyD88 inh: -2; Mcl1 Noxa PPI: 1

Results for O=C(Oc1ccc(OC(=O)c2ccncc2)cc1)c1ccncc1 ?
NOD2 RIPK2 PPI: -5; TLR9-MyD88 inh: -8

Results for CCOc1ccc(N2CC(O)=C(c3nc4ccccc4c(=O)[nH]3)C2=N)cc1 ?
Bim-Mcl-1: 0; TLR4-MyD88 BLA: -9; Mcl1-Bid inh: 57*; NOD2 RIPK2 PPI: -5; TLR9-MyD88 inh: 1; Mcl1 Noxa PPI: 48

Results for Cc1ccc(-n2cccc2/C=C2/C(=N)N3C(=NC2=O)SN=C3S(C)(=O)=O)cc1Cl ?
Bim-Mcl-1: 12; TLR4-MyD88 BLA: 0; Mcl1-Bid inh: 97*; NOD2 RIPK2 PPI: -6; TLR9-MyD88 inh: 7; Mcl1 Noxa PPI: 116*

What do the screens show for `CCc1ccc(NC(=O)c2ccnc(C(C)(C)C)c2)cc1`?
Bim-Mcl-1: 1; TLR4-MyD88 BLA: -20; Mcl1-Bid inh: 101*; NOD2 RIPK2 PPI: 3; TLR9-MyD88 inh: 6; Mcl1 Noxa PPI: -2

Results for COc1ccc(CN2C(=O)c3ccccc3C2C(=O)NC2CCCCCC2)c(OC)c1 (stereo not drawn) ?
Bim-Mcl-1: -2; TLR4-MyD88 BLA: -1; Mcl1-Bid inh: -6; NOD2 RIPK2 PPI: -6; TLR9-MyD88 inh: -4; Mcl1 Noxa PPI: 8
